# About 8,800 targets were measured; listed, in parts, are those with a hit and a random draw of the rest. About 0.5% of all pairs of compound and target were hits. Unmarked numbers belong to inactive results.
# Legend:
# Assay in all cases: log2 fold change, soluble protein after heating vs DMSO (PISA); higher = thermal stabilisation; K562 lysate, 10 uM; active = over 0.2 and 3.5 SD of the protein, either way, in both replicates (recomputed)
# [1] = compound: Cc1cn(-c2cc(NC(=O)c3ccc(C)c(Nc4nccc(-c5cccnc5)n4)c3)cc(C(F)(F)F)c2)cn1 [nilotinib]
# In short: (§1)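 K562 pellets were dounce-homogenised in PBS pH 7.4 with 1 mM MgCl2, and the crude extract at 1 mg/mL protein was treated with 10 μM compound for 30 min. Aliquots were heated for 3 min across 48°C-58°C, pooled, and brought to 0.5% NP-40 at 4°C; soluble protein was the supernatant after 21,000xg for 90 min. Soluble protein was quantified by TMTpro 16plex LC-MS/MS with channel sums equalised, and reported as log2 fold change in thermal stability against DMSO controls, with values from duplicates.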
# [2] = compound: Cc1nc(Nc2n[nH]c3c2CN(C(=O)N[C@H](CN(C)C)c2ccccc2)C3(C)C)c2sccc2n1
# In short: as §1
# [3] = compound: Cc1nc(Nc2ncc(C(=O)Nc3c(C)cccc3Cl)s2)cc(N2CCN(CCO)CC2)n1 [dasatinib]
# In short: as §1
# [4] = compound: Cc1ncc(-c2ccnc(Nc3ccc(S(C)(=O)=O)cc3)n2)n1C(C)C
# In short: as §1
# [5] = compound: Cn1cc(-c2ccc3c(c2)CCN3C(=O)Cc2cccc(C(F)(F)F)c2)c2c(N)ncnc21
# In short: as §1
# [6] = compound: Cn1cc(CNCC2CCN(c3ncc(C(=O)NO)cn3)CC2)c2ccccc21 [quisinostat]
# In short: as §1
# [7] = compound: Cn1cncc1[C@@](N)(c1ccc(Cl)cc1)c1ccc2c(c1)c(-c1cccc(Cl)c1)cc(=O)n2C [tipifarnib]
# In short: as §1
# [8] = compound: NC(=O)Nc1cc(-c2cccc(F)c2)sc1C(=O)N[C@H]1CCCNC1
# In short: as §1
# [9] = compound: NC(=O)c1cnc(N[C@@H]2CCCC[C@@H]2N)nc1Nc1cccc(-n2nccn2)c1
# In short: as §1
# [10] = compound: NC1(c2ccc(-c3nc4ccn5c(=O)[nH]nc5c4cc3-c3ccccc3)cc2)CCC1
# In short: as §1
# [11] = compound: O=C(CCCCCCC(=O)Nc1ccccc1)NO [vorinostat]
# In short: as §1
# [12] = compound: O=C(O)c1ccc2c(c1)nc(Nc1cccc(Cl)c1)c1ccncc12 [silmitasertib]
# In short: as §1
# [13] = compound: O=C1NC(=O)C(c2cnc3ccccn23)=C1c1cn2c3c(cc(F)cc13)CN(C(=O)N1CCCCC1)CC2
# In short: as §1
# [14] = compound: c1cn2cc(-c3ccc4cn[nH]c4c3)nc(Nc3ccc(N4CCOCC4)cc3)c2n1 [entospletinib]
# In short: as §1
# [15] = compound: NCC(=O)Nc1ccc(-n2nc(C(F)(F)F)cc2-c2ccc3c(ccc4ccccc43)c2)cc1
# In short: as §1
# UniProt P62328, sequence (P62328 whole entry, looked up): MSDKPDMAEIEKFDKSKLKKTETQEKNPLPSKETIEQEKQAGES
# UniProt Q9NPG3, sequence (Q9NPG3 whole entry, looked up): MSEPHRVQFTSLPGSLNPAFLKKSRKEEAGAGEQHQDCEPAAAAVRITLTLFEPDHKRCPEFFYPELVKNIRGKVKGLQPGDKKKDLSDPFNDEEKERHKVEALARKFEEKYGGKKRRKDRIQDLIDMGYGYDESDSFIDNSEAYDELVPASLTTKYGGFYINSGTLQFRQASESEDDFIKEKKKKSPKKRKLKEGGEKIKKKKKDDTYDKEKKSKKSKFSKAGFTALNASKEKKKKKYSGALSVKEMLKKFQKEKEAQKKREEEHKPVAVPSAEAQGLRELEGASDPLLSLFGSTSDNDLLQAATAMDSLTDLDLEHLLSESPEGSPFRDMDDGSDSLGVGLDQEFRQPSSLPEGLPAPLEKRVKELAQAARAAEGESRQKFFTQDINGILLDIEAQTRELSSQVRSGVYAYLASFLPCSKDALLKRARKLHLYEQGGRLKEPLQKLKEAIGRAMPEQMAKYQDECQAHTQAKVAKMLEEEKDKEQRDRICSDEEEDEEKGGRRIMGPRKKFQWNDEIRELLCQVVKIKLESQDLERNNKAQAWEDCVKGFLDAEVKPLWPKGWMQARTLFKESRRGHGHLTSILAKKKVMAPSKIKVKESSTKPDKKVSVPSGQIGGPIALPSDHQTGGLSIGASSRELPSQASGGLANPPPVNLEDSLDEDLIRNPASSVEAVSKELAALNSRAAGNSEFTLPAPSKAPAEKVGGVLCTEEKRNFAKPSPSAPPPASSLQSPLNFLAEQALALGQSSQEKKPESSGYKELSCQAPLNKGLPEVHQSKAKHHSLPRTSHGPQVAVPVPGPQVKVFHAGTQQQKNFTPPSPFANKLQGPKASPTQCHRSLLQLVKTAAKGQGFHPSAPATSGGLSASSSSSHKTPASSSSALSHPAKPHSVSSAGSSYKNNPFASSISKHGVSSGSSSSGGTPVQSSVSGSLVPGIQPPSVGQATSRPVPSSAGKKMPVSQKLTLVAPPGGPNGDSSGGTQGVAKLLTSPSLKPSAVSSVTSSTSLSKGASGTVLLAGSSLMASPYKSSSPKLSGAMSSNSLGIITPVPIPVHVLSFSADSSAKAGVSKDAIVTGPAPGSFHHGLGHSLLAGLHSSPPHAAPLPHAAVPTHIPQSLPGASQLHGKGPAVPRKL
# UniProt Q53S58, sequence (Q53S58 whole entry, looked up): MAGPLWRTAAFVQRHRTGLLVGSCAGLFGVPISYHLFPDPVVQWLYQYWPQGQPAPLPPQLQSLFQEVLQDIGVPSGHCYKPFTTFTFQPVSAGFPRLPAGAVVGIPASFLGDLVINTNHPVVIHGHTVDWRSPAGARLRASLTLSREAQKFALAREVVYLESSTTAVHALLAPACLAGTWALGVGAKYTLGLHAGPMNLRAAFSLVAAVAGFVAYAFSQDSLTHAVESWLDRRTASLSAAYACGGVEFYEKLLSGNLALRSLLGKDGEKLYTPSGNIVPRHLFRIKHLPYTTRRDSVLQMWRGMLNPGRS
# UniProt P42680, sequence (P42680 whole entry, looked up): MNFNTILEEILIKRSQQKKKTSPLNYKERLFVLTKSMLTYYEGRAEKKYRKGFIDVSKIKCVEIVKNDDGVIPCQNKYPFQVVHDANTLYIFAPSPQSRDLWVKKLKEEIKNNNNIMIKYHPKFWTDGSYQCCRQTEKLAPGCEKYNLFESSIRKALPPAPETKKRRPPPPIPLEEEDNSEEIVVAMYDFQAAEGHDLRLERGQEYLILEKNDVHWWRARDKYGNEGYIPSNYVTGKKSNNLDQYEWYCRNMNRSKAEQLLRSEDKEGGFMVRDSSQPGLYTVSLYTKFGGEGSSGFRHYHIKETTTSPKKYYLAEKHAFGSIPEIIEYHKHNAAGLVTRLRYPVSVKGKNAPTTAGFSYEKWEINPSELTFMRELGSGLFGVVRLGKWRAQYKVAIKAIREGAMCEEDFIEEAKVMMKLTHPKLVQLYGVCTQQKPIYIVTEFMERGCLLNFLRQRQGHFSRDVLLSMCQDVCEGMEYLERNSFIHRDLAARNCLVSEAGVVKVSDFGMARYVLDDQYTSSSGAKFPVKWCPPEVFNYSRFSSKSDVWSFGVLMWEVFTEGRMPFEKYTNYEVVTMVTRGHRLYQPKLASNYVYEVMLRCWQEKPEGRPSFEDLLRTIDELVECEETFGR
# UniProt Q9H6P5, sequence (Q9H6P5 whole entry, looked up): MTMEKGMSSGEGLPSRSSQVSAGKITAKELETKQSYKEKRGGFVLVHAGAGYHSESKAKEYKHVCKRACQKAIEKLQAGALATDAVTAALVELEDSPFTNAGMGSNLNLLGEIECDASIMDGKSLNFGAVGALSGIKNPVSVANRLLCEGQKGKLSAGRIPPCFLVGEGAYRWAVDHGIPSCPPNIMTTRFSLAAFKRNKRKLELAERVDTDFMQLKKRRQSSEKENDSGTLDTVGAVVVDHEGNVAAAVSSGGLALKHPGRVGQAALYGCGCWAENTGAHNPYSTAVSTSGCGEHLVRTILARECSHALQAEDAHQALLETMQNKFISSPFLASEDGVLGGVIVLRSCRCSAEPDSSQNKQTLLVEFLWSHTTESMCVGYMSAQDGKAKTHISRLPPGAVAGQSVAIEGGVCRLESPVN
# UniProt P36406, sequence (P36406 whole entry, looked up): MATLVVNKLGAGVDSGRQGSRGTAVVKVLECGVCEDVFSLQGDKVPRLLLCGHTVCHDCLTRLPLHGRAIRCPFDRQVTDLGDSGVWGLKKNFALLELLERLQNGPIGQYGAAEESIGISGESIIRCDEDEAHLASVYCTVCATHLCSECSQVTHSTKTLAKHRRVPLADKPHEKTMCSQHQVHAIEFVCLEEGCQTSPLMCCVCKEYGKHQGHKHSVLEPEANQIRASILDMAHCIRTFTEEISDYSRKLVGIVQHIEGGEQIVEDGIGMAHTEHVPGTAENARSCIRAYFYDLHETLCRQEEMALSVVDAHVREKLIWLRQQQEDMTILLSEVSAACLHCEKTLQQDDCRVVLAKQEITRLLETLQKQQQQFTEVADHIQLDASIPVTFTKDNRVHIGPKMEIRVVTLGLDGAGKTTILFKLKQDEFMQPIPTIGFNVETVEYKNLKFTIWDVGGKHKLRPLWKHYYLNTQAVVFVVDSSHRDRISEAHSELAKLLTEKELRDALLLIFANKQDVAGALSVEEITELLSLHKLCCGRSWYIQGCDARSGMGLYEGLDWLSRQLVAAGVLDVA
# UniProt Q96CW5, sequence (Q96CW5 whole entry, looked up): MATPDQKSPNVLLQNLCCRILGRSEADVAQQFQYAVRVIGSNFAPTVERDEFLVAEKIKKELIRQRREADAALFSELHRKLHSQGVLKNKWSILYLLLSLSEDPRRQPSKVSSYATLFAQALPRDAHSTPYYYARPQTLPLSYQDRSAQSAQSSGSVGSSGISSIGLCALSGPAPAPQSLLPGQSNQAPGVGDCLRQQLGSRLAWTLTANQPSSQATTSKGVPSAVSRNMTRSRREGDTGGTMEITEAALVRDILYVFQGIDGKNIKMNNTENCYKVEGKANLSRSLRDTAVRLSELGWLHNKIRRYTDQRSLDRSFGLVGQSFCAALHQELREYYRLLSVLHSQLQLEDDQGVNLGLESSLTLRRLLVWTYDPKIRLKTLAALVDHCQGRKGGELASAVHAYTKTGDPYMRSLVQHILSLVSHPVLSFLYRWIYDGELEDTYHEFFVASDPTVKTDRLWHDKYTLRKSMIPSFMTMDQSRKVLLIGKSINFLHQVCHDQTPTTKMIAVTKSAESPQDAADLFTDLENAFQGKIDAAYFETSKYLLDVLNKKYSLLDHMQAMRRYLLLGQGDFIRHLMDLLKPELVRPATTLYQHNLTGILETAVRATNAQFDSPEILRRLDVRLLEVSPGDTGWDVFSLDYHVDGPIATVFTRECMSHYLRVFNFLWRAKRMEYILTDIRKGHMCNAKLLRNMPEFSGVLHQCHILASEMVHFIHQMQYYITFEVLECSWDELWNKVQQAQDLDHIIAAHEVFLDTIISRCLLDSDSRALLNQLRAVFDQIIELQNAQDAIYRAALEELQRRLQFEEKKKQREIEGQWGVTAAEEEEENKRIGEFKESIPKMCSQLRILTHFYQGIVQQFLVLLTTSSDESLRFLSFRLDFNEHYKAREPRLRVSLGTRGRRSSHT
# UniProt Q9H5L6, sequence (Q9H5L6 whole entry, looked up): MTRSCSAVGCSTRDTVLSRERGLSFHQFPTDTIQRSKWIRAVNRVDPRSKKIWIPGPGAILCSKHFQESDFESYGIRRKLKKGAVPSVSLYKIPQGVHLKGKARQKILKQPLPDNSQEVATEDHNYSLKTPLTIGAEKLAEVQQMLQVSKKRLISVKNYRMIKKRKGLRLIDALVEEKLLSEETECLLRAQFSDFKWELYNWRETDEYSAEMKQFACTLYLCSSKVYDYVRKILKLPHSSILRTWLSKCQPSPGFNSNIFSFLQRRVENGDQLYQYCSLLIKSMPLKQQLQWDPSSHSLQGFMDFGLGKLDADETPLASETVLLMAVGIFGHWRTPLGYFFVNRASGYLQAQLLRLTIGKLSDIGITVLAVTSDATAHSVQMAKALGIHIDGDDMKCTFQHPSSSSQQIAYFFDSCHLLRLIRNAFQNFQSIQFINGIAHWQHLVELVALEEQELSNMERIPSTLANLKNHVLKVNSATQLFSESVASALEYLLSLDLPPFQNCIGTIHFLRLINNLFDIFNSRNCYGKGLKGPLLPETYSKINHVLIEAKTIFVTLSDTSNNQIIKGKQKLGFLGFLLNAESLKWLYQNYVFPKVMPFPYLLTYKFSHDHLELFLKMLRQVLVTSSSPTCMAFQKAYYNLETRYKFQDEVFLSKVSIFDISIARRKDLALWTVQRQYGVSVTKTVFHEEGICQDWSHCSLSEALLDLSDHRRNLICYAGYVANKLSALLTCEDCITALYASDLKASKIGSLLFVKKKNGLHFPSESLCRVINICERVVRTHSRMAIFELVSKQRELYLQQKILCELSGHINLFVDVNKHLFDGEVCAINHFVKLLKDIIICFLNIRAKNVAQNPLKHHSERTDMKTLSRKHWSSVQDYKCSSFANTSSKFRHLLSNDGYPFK
Target,log2 fold change [1],log2 fold change [2],log2 fold change [3],log2 fold change [4],log2 fold change [5],log2 fold change [6],log2 fold change [7],log2 fold change [8],log2 fold change [9],log2 fold change [10],log2 fold change [11],log2 fold change [12],log2 fold change [13],log2 fold change [14],log2 fold change [15]
TASP1 (UniProt Q9H6P5),-0.319,-0.062,-0.124,0.077,-0.003,-0.094,0.089,0.046,-0.053,-0.056,0.481 (active),-0.018,0.029,0.21,–
TRIM23 (UniProt P36406),0.107,-0.004,-0.005,-0.046,0.136,-0.044,0.023,0.005,0.072,0.037,0.073,-0.03,-0.02,-0.032,0.064
UBL4A (UniProt P11441),-0.005,-0.013,0.052,-0.037,0.036,0.157,-0.024,0.02,0.007,0.016,-0.016,0.04,0.007,-0.011,-0.036
TUBGCP3 (UniProt Q96CW5),-0.031,0.029,-0.038,0.043,0.038,-0.083,-0.023,0.009,0.002,0.012,-0.459 (active),-0.014,0.019,-0.003,-0.014
TPM4 isoform 2 (UniProt P67936),0.052,-0.048,0.059,0.076,-0.011,0.122,0.024,-0.039,0.029,0.02,0.082,-0.016,-0.014,0.02,0.02
UBAP2L (UniProt F8W726),–,–,–,–,–,0.11,–,0.043,0.099,–,–,–,0.021,–,0.062
TXNRD2 isoform 3 (UniProt Q9NNW7),–,–,–,–,–,–,–,–,–,-0.228,-0.94 (active),-0.194,–,–,–
TPM3 isoform 3 (UniProt P06753),–,–,0.05,–,0.106,0.112,–,-0.09,0.001,-0.035,0.048,-0.047,-0.15,-0.024,-0.111
TPD52L2 isoform 3 (UniProt O43399),0.055,0.035,–,0.008,–,–,0.134,–,–,0.074,0.258,-0.058,–,–,–
THAP9 (UniProt Q9H5L6),–,–,0.025,–,-0.032,-0.455,–,0.07,0.179,–,–,–,0.09,0.059,0.207
TMEM177 (UniProt Q53S58),–,–,–,–,–,-0.018,–,0.036,0.029,0.067,-0.012,-0.035,0.034,0.005,-0.183
TFPI isoform 2 (UniProt P10646),–,–,–,–,–,-0.087,–,0.082,–,–,–,–,0.019,–,0.184
UBN1 (UniProt Q9NPG3),–,–,0.208,–,0.055,0.114,–,-0.053,0.001,–,–,–,-0.463,-0.034,0.048
TEC (UniProt P42680),-0.047,0.099,–,0.019,–,–,0.116,–,-0.039,–,–,–,–,0.037,-1.05 (active)
TMSB4X (UniProt P62328),-0.105,-0.107,–,0.115,–,-0.024,-0.071,0.263,-0.027,0,0.103,-0.076,0.219,-0.158,–
